Experiment [1] is described as follows: ATG_NFI_CIS: Attagene CIS-FACTORIAL HepG2 Assay for human Nuclear Factor I (NFI) (AID 2282989). To be noted: HepG2 cis-regulatory reporter, NFI response element transcription; actives raise or lower the signal. In short, it runs like this:
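HepG2, transient MRTU, 24 h exposure; RNA→cDNA→PCR→FAM label→HpaI→CE fluorescence. Bidirectional fit, DMSO = baseline.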

Experiment [2] concerns the target Myc proto-oncogene protein (Homo sapiens) (UniProt P01106). Put plainly: ATG_Myc_CIS: Attagene CIS-FACTORIAL HepG2 Assay for human Myelocytomatosis (Myc) Proto-Oncogene Transcription Factor (AID 2282990). Conditions: HepG2, Attagene cis-reporter transcription factor activity; actives raise or lower the signal. A digest of the protocol:
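Fluorescence intensity of reporter-specific cDNA fragments, separated by capillary electrophoresis, gives the signal. Transfected HepG2 cells carrying cis-promoter reporter constructs are incubated with compound for 24 h; DMSO serves as baseline.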

The nature of experiment [3]: ATG_NF_kB_CIS: Attagene CIS-FACTORIAL HepG2 Assay for human Nuclear Factor Kappa B (NF-kB) (AID 2282991). To be noted: HepG2 Attagene cis-factorial NF-kB reporter mRNA; actives raise or lower the signal. In short, it runs like this:
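HepG2, transient multi-reporter transfection, cis promoter elements (endogenous TFs). 24 h exposure. Total RNA → RT → PCR → 6-FAM label → HpaI → CE. Gain/loss vs DMSO.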

Experiment [4] in a line: ATG_NRF2_ARE_CIS: Attagene CIS-FACTORIAL HepG2 Assay for human Nuclear Factor Erythroid 2 Related Factor 2 (NFR2) response to Antioxidant Response Elements (ARE) (AID 2282992).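 As to AC50: reporter mRNA level measured by RT-PCR and capillary electrophoresis fluorescence.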 Conditions: HepG2 Attagene ARE/NRF2 reporter, transcription factor activity; actives raise or lower the signal. A digest of the protocol:
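HepG2 cells transiently transfected with multiplexed cis-element reporter constructs, 24 h after chemical dosing; reporter mRNA quantified by RT-PCR, fluorescent primer extension, HpaI digestion and capillary electrophoresis. Bidirectional fit relative to DMSO.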

Experiment [5] deals with Cellular tumor antigen p53 (Homo sapiens) (UniProt P04637). Put plainly: ATG_p53_CIS: Attagene CIS-FACTORIAL HepG2 Assay for human p53 Transcription Factor (AID 2282994). Conditions: HepG2 p53 cis-element reporter, Attagene mRNA; actives raise or lower the signal. In short, it runs like this: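 HepG2 cells transiently transfected with cis-regulated multiple reporter transcription units, dosed 24 h. Reporter mRNA measured by RT-PCR, 6-FAM primer extension, HpaI digestion and capillary electrophoresis; bidirectional fit relative to DMSO.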

Experiment [6] can be described thus: BSK_3C_uPAR: BioMAP Diversity Plus: 3C Assay for Urokinase-type plasminogen activator receptor (uPAR) Biomarker Activity (AID 2282998). To be noted: BioMAP 3C HUVEC, uPAR biomarker ELISA; actives raise or lower the signal. A digest of the protocol: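 Dose primary human umbilical vein endothelial cells, incubate 24 h, measure cell-surface uPAR by ELISA, then fit the signal in both directions against the DMSO negative control.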
(ELISA stands for enzyme-linked immunosorbent assay.)

Experiment [7] can be described thus: BSK_3C_VCAM1: BioMAP Diversity Plus: 3C Assay for Vascular cell adhesion molecule 1 (VCAM1) Biomarker Activity (AID 2282999). To be noted: BioMAP 3C HUVEC, VCAM1 ELISA, cytokine-stimulated; actives raise or lower the signal. A digest of the protocol: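 Human umbilical vein endothelial cells (3C system), biomarker read by ELISA 24 h after dosing; bidirectional fit against DMSO baseline. Cytotoxicity tracked by SRB total-protein staining in parallel cultures at biomarker time.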

A short description of experiment [8]: ATG_Oct_MLP_CIS: Attagene CIS-FACTORIAL HepG2 Assay for human Octamer-Binding Transcription Factor (Oct) (AID 2282993). To be noted: HepG2 Attagene cis-factorial Oct reporter, mRNA; actives raise or lower the signal. A digest of the protocol:
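Multiplexed cis-reporter assay in human liver HepG2 cells, 24 h incubation. Reporter RNA amplified and labelled, then resolved by capillary electrophoresis; DMSO serves as negative control and baseline.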

SMILES strings stand for the structures. “And” between values parts separate entries of the source, which are not always exact repeats. Equal values may be shown once. A structure can be active in one record and inactive in another. The source made the active and inactive calls. The calls were made as follows: active = hit-call score of the fitted dose curve at least 0.9, where 1 is the maximum; inactive = score below 0.9.

Sequence of Myc proto-oncogene protein (Homo sapiens) (P01106 whole entry, looked up, the tested form may be a part): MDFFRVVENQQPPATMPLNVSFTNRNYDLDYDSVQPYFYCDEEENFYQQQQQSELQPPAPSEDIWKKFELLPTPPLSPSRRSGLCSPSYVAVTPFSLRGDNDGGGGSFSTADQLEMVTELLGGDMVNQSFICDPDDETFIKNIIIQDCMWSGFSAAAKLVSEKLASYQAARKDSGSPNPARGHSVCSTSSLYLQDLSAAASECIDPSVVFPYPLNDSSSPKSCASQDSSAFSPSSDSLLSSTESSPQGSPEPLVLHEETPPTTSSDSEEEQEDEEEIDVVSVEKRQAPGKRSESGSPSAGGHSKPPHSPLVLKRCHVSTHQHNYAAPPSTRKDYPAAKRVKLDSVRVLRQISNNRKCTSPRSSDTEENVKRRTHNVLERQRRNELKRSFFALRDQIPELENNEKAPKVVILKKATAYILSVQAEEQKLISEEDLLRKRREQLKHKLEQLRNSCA
Sequence of Cellular tumor antigen p53 (Homo sapiens) (P04637 whole entry, looked up): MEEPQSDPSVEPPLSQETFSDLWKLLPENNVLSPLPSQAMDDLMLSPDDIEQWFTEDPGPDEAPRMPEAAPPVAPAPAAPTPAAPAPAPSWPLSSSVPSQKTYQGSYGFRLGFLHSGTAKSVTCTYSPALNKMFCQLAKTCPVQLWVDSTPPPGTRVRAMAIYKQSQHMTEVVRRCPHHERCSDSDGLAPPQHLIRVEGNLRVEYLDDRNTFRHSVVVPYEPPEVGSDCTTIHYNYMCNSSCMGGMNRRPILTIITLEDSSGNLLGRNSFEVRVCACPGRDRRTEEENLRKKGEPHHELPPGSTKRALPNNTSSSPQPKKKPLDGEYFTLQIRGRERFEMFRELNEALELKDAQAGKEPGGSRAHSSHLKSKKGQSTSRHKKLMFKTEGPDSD

On to `CN(C)c1ccc(C(=C2C=CC(=[N+](C)C)C=C2)c2ccccc2)cc1`, for which the half-maximal activity concentration (AC50) was 5.55 µM (active) in experiment [1]; 933 nM (active) and 1.85 µM (active) in experiment [3]; 474 nM (active) and 475 nM (active) in experiment [4]; 1.61 µM (active) and 2.64 µM (active) in experiment [5]; 0.0141 µM (active) in experiment [6]; 0.0273 µM (active) in experiment [7]. Further, the compound was called inactive in experiment [1] and in experiment [2].
Consider `O=S(=O)(c1ccc(OCc2ccccc2)cc1)c1ccccc1O`, for which the AC50 in experiment [1] was 33.4 µM (active); in experiment [4] it was 8.89 µM (active); in experiment [8] it was 31.9 µM (active); in experiment [5], 33.4 µM (active). For the same compound, the outcome in experiment [2] and in experiment [3] was inactive.
For the compound `FCOC(C(F)(F)F)C(F)(F)F`, the call in experiment [1], in experiment [2], in experiment [3] and in experiment [4] was inactive.
With `CCOC(OCC)C(=O)c1ccccc1`, the result in experiment [1], in experiment [2], in experiment [3], in experiment [4], in experiment [8] and in experiment [5] was inactive.
`O=S(=O)(O)c1ccccc1`: the outcome in experiment [1], in experiment [2], in experiment [3], in experiment [4] and in experiment [8] was inactive.
`CC(C)[C@@H]1CC[C@@H](C)C[C@H]1O`: the call in experiment [1], in experiment [2], in experiment [3], in experiment [4] and in experiment [8] was inactive.
Turning to `O=C1c2ccccc2C(=O)c2c(O)c(O)cc(O)c21`, the compound was called inactive in experiment [1], in experiment [2], in experiment [8] and in experiment [5]. Besides, the AC50 in experiment [3] was 32.4 µM (active); in experiment [4] it was 5.36 µM (active).
Regarding `CCOC(C)=O`, the call in experiment [1], in experiment [2], in experiment [3], in experiment [4], in experiment [8] and in experiment [5] was inactive.
Regarding `C=C(c1ccc(C(=O)O)cc1)c1cc2c(cc1C)C(C)(C)CCC2(C)C`, the compound was called inactive in experiment [1], in experiment [2], in experiment [3], in experiment [4] and in experiment [8]. Moreover, the AC50 is 26 µM (active) in experiment [2], 11.1 µM (active) in experiment [3] and 11.1 µM (active) in experiment [8].
With `CCN(CCC#N)c1ccccc1`, the compound was classed as inactive in experiment [1], in experiment [2], in experiment [3], in experiment [4] and in experiment [8].
For `O=C1C=CC(=O)N1c1cccc(N2C(=O)C=CC2=O)c1`, the compound was classed as inactive in experiment [1], in experiment [2], in experiment [3], in experiment [4], in experiment [8] and in experiment [5].
For `C=Cc1ccc(O)c(OC)c1`, the result in experiment [1], in experiment [2], in experiment [3], in experiment [8] and in experiment [5] was inactive. For the same compound, the AC50 in experiment [4] was 6.89 µM (active).
As for `C/C=C/C(=O)C1=C(C)CCCC1(C)C`, the concentration at half-maximal activity (AC50) in experiment [1] was 65.1 µM (active); in experiment [4], 3.93 µM (active); in experiment [8], 27.1 µM (active); in experiment [5], 164 µM (active). For the same compound, the outcome in experiment [2] and in experiment [3] was inactive.
For the compound `CC(O)COc1ccccc1` (stereo not given), the compound was classed as inactive in experiment [1], in experiment [2], in experiment [3], in experiment [4], in experiment [8] and in experiment [5].
In the case of `c1cc2cccc3c4cccc5cccc(c(c1)c23)c54`, the compound was called inactive in experiment [1], in experiment [2], in experiment [3], in experiment [8] and in experiment [5]. Moreover, the AC50 in experiment [4] was 19.8 µM (active).
Take `CCCCCCCCCC=CCC1CC(=O)OC1=O` (stereo not given): the call in experiment [1], in experiment [2], in experiment [4], in experiment [8] and in experiment [5] was inactive. Also, the AC50 in experiment [3] is 54.9 µM (active).
`CCCCc1ccc2ccccc2c1S(=O)(=O)O`: the outcome in experiment [1], in experiment [2], in experiment [3], in experiment [8] and in experiment [5] was inactive. Besides, the half-maximal activity concentration (AC50) in experiment [4] was 8.84 µM (active).
Consider `COCC1CCC(CO)CC1` (stereo not given), for which the outcome in experiment [1], in experiment [2], in experiment [3], in experiment [4], in experiment [8] and in experiment [5] was inactive.
Turning to `C=CC(=O)OCC(CO)(COCC(COC(=O)C=C)(COC(=O)C=C)COC(=O)C=C)COC(=O)C=C`, the outcome in experiment [1], in experiment [2] and in experiment [4] was inactive. The AC50 in experiment [3] was 0.817 µM (active); in experiment [8], 2.89 µM (active); in experiment [5], 2.86 µM (active).
As to `CCCCCCCCCCCCOC(=O)c1cc(O)c(O)c(O)c1`, the compound was called inactive in experiment [1], in experiment [2], in experiment [3] and in experiment [5]. The figures for the AC50 in experiment [4] and in experiment [8] were 2.95 µM (active) and 11.1 µM (active), respectively.
In the case of `Cc1cc(=O)oc2cc(O)ccc12`, the outcome in experiment [1], in experiment [2], in experiment [3], in experiment [4], in experiment [8] and in experiment [5] was inactive.
In the case of `O=C(c1cc(O)c(O)c(O)c1)c1ccc(O)c(O)c1O`, the result in experiment [1], in experiment [2], in experiment [3], in experiment [4] and in experiment [8] was inactive. In experiment [5], the AC50 was 100 µM (active).
Regarding `FC(F)(F)C1(F)C(F)(F)C(F)(F)C(F)(F)C(F)(C(F)(F)F)C1(F)F` (stereo not given), the compound was classed as inactive in experiment [1], in experiment [2], in experiment [3], in experiment [4], in experiment [8] and in experiment [5].
Consider `CCC(=O)O`, for which the call in experiment [1], in experiment [2], in experiment [3], in experiment [4], in experiment [8] and in experiment [5] was inactive.
Turning to `CCOC=O`, the result in experiment [1], in experiment [2], in experiment [3], in experiment [4], in experiment [8] and in experiment [5] was inactive.
`CC(C)CCOCCC(C)C`: the outcome in experiment [1], in experiment [2], in experiment [3], in experiment [4], in experiment [8] and in experiment [5] was inactive.
Consider `CC(C)(O)C(=O)c1ccccc1`, for which the compound was classed as inactive in experiment [1], in experiment [2], in experiment [3], in experiment [4], in experiment [8] and in experiment [5].
With `COC(O)c1ccccc1` (stereo not given), the outcome in experiment [1], in experiment [2], in experiment [3], in experiment [4], in experiment [8] and in experiment [5] was inactive.
As to `COc1ccccc1NC(=O)c1cc2ccccc2cc1O`, the AC50 is 30.4 µM (active) in experiment [1], 100 µM (active) in experiment [2], 26.7 µM (active) in experiment [8] and 17.4 µM (active) in experiment [5]. For the same compound, the compound was classed as inactive in experiment [3] and in experiment [4].
Regarding `CCCCCCCCCCCC(=O)NCCCN(C)C`, the AC50 is 17.1 µM (active) in experiment [1], 20.9 µM (active) in experiment [8] and 20.2 µM (active) in experiment [5]. Moreover, the compound was called inactive in experiment [2], in experiment [3] and in experiment [4].
Consider `CCCCN(C)C`, for which the call in experiment [1], in experiment [2], in experiment [3], in experiment [4], in experiment [8] and in experiment [5] was inactive.

By AC50 is commonly meant the concentration at which the activity in the assay is half-maximal.
